Active and inactive are the calls of the source.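 The calls were made as follows: active = compounds whose cell count with miR-34 switched on is under 0.7 times the count with it off; inactive = the rest.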

A short description of this assay: sensitizers of A549 cells to miR-34 induction, primary screen, imaging, A549 dox-inducible miR-34, nuclei and caspase counts (AID 1347080). Also: test concentration not given here. Particulars: A549 miR-34 inducible, Hoechst nuclei count, 48 h.
The mark [1] stands for this setting: stronger effect = lower value, cell number ratio, induced over uninduced.
Where [2] appears, read: measured here: relative caspase fold change +Dox/-Dox.
The mark [3] stands for this setting: measured here: total cells with miR-34 induction, stronger effect = lower value.
Where [4] appears, read: measured here: total cells without miR-34 induction.

For `O=C(O)CCC/C=C\C[C@@H]1[C@@H](/C=C/[C@@H](O)C2CCCCC2)[C@H](O)C[C@@H]1O`, the fold change was 0.938 (inactive) under setting [1] and 1.34 under setting [2]. For the same compound, the cell count is, setting by setting: under setting [3], 5910; under setting [4], 6300.

For the compound `C=C(C)[C@@H]1CCC(C)=C[C@H]1c1c(O)cc(C)cc1O`, the fold change is 0.94 (inactive) under setting [1] and 1.01 under setting [2]. Moreover, the cell count under setting [3] was determined as 5290 and the cell count under setting [4] was determined as 5630.

For the compound `CCCCCCCCCCCCCCCCOC[C@@H](CO)SC(C)=O`, the fold change under setting [1] is 1.02 (inactive) and the fold change under setting [2] stood at 0.6. For the same compound, the cell count reads like this: under setting [3], 5400; under setting [4], 5270.

For `Cc1ccccc1C#Cc1ccc(CCC(=O)O)cc1`, the fold change under setting [1] was 1.11 (inactive) and the fold change under setting [2] was found to be 1.21. Further, the cell count stood at 6610 under setting [3] and 5930 under setting [4].

For the compound `O=C(O)/C=C/CCCCCCCCC(=O)O`, the fold change is, setting by setting: under setting [1], 0.99 (inactive); under setting [2], 1.16. Moreover, the cell count runs as follows: under setting [3], 5830; under setting [4], 5890.

On to `CCCCCCCCCCCC1N[C@H](C(=O)O)CS1` (some centres undefined), for which the fold change reads like this: under setting [1], 0.939 (inactive); under setting [2], 1.06. For the same compound, the cell count is 5330 under setting [3] and 5670 under setting [4].

In the case of `CCCCCCCCCC(=O)NC(CN1CCOCC1)C(O)c1ccccc1` (centres undefined), the fold change reads like this: under setting [1], 1.03 (inactive); under setting [2], 0.968. The cell count under setting [3] is 5830 and the cell count under setting [4] was found to be 5670.

Take `C[C@@H](O)CCC[C@@H](O)/C=C/[C@@H]1[C@@H](CCCCCCC(=O)O)[C@@H](O)C[C@H]1O`: the fold change reads like this: under setting [1], 0.879 (inactive); under setting [2], 1.31. Besides, the cell count is, setting by setting: under setting [3], 5220; under setting [4], 5940.

On to `CCCCC[C@H](O)/C=C/[C@@H]1[C@@H](C/C=C\CCCC(=O)NCC)[C@@H](O)C[C@H]1O`, for which the fold change reads like this: under setting [1], 0.749 (inactive); under setting [2], 1.63. For the same compound, the cell count by setting is: under setting [3], 5570; under setting [4], 7440.

Consider `CC/C=C\C/C=C\C/C=C\C/C=C\CCCCC(=O)O`, for which the fold change under setting [1] is 0.875 (inactive) and the fold change under setting [2] is 0.773. Further, the cell count is, setting by setting: under setting [3], 5720; under setting [4], 6540.

Take `CCCC[C@H](C)C[C@H](O)/C=C/[C@@H]1[C@@H](CCCCCCC(=O)O)[C@@H](O)C[C@H]1O`: the fold change is 0.931 (inactive) under setting [1] and 1.78 under setting [2]. Moreover, the cell count was found to be 5490 under setting [3] and 5900 under setting [4].

On to `CCCCCC(=O)OC[C@H](CO)OC(=O)CCCCC`, for which the fold change runs as follows: under setting [1], 0.964 (inactive); under setting [2], 0.528. Also, the cell count under setting [3] came out at 5390 and the cell count under setting [4] turned out to be 5590.

As for `CCCCCCCCCCCCCCCCCC(=O)NCCS(=O)(=O)O`, the fold change reads like this: under setting [1], 1.11 (inactive); under setting [2], 0.61. The cell count is, setting by setting: under setting [3], 6120; under setting [4], 5530.

`CCCCCCCCCCCCC/C=C/[C@@H](O)[C@H](CO)NC(=O)CCCCC`: the fold change under setting [1] is 0.988 (inactive) and the fold change under setting [2] amounted to 0.834. Further, the cell count turned out to be 5840 under setting [3] and 5910 under setting [4].

Regarding `CCCCC(C)(C)[C@H](O)/C=C/[C@H]1[C@H](O)CC(=O)[C@@H]1CC(=O)CCCCC(=O)O`, the fold change is, setting by setting: under setting [1], 0.919 (inactive); under setting [2], 1.32. Moreover, the cell count is, setting by setting: under setting [3], 5680; under setting [4], 6180.

On to `CC(C)OC(=O)CCC/C=C\C[C@H]1C(=O)C[C@@H](O)[C@@H]1/C=C/[C@@H](O)COc1cccc(C(F)(F)F)c1`, for which the fold change by setting is: under setting [1], 0.919 (inactive); under setting [2], 1.4. Besides, the cell count reads like this: under setting [3], 5960; under setting [4], 6490.

Turning to `O=S(=O)(NO)c1ccccc1`, the fold change runs as follows: under setting [1], 1.01 (inactive); under setting [2], 0.412. Besides, the cell count is, setting by setting: under setting [3], 5110; under setting [4], 5060.

With `CCCCCCC[C@H](O)/C=C/[C@@H]1[C@@H](C/C=C\CCCC(=O)O)[C@@H](O)C[C@H]1O`, the fold change is 0.945 (inactive) under setting [1] and 1.5 under setting [2]. For the same compound, the cell count by setting is: under setting [3], 6150; under setting [4], 6520.

As for `O=C(CN=C(c1ccccc1)c1ccccc1)OCc1ccccc1`, the fold change under setting [1] was 0.875 (inactive) and the fold change under setting [2] is 1.1. Moreover, the cell count is 5290 under setting [3] and 6050 under setting [4].

On to `O=C(/C=C/c1cccc(C(=O)NO)c1)NO`, for which the fold change under setting [1] was 0.962 (inactive) and the fold change under setting [2] is 1.09. Also, the cell count runs as follows: under setting [3], 4750; under setting [4], 4940.

For `CC1CCN=C(N)C1` (centres undefined), the fold change is 0.966 (inactive) under setting [1] and 0.767 under setting [2]. Besides, the cell count was determined as 6190 under setting [3] and 6410 under setting [4].

As to `CCCCCCCCCCCCCCCCCCCCCC(=O)NCCO`, the fold change reads like this: under setting [1], 1.03 (inactive); under setting [2], 0.641. Moreover, the cell count runs as follows: under setting [3], 6180; under setting [4], 5980.

Turning to `O=C(O)CCC/C=C\C[C@@H]1C(=O)C[C@@H](O)[C@@H]1/C=C/[C@@H](O)CC1CCCCC1`, the fold change reads like this: under setting [1], 1.22 (inactive); under setting [2], 0.461. In addition, the cell count is, setting by setting: under setting [3], 7070; under setting [4], 5800.

As to `CCCCCC(=O)CC[C@H]1C=CC(=O)[C@@H]1C/C=C\CCCC(=O)O`, the fold change was 0.899 (inactive) under setting [1] and 1.77 under setting [2]. The cell count was 5230 under setting [3] and 5820 under setting [4].

On to `CCCCC[C@H](O)/C=C/[C@H]1C2CC(CO2)[C@@H]1CCCCCCC(=O)O` (some centres undefined), for which the fold change was 0.941 (inactive) under setting [1] and 0.43 under setting [2]. For the same compound, the cell count reads like this: under setting [3], 5850; under setting [4], 6210.

As to `CCOC(=O)c1ccc(N=Nc2ccc(O)c(CC(=O)O)c2)cc1`, the fold change under setting [1] is 0.95 (inactive) and the fold change under setting [2] came to 0.801. Besides, the cell count reads like this: under setting [3], 6160; under setting [4], 6490.

As to `CCCCCCCCCCCCCCCCOC[C@H](COP(=O)([O-])OCC[N+]1(C)CCCC1)OC(C)=O`, the fold change under setting [1] was 0.82 (inactive) and the fold change under setting [2] turned out to be 1.31. The cell count by setting is: under setting [3], 5250; under setting [4], 6400.

For `CCNC1=N[C@@H]2[C@@H](O)[C@H](O)[C@@H](CO)O[C@@H]2S1`, the fold change was 0.906 (inactive) under setting [1] and 1.7 under setting [2]. The cell count reads like this: under setting [3], 6020; under setting [4], 6640.

For the compound `CCCc1cc(C(=O)c2ccc(-c3ccccc3)cc2)ccc1OCCCN1CCCc2c(OC(C)(C)C(=O)O)cccc21`, the fold change by setting is: under setting [1], 0.856 (inactive); under setting [2], 1.42. The cell count under setting [3] was 5600 and the cell count under setting [4] worked out at 6540.

For the compound `CCCCCCCC/C=C\CCCCCCCCCCCCCC(=O)N[C@@H](CO)[C@H](O)/C=C/CCCCCCCCCCCCC`, the fold change under setting [1] is 0.996 (inactive) and the fold change under setting [2] turned out to be 0.823. Besides, the cell count was determined as 5810 under setting [3] and 5830 under setting [4].

As for `CCCCCCCCCCCCCCCCCCCCCCCC(=O)NCCS(=O)(=O)O`, the fold change by setting is: under setting [1], 0.987 (inactive); under setting [2], 0.331. The cell count under setting [3] stood at 5520 and the cell count under setting [4] is 5600.

For the origin of these results see PubChem BioAssay.
